# Columns and labels:
# Test in all cases: DAPPL (digital affinity profiling via proximity ligation, sequencing); 10 mM Tris-HCl pH 7.5, 50 mM NaCl, 1 mM DTT, 4% glycerol, room temperature, 30 min; GST-TFs on glutathione beads, 16-mer random dsDNA library, 0.1% formaldehyde crosslink after washing; high values mean tight binding
# [1] = biological target: T1, FEV (Homo sapiens, UniProt Q99581 1-238); conditions: protein: recombinant; tags: N-terminal GST; dsDNA, one strand shown
# T1 sequence: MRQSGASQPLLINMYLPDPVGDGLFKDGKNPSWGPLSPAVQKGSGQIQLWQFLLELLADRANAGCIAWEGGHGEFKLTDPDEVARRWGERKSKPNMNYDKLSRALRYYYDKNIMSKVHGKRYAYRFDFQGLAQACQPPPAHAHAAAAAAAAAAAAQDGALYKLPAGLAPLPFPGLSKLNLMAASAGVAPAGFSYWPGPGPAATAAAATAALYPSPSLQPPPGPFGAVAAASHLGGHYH
# In short: (§1)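 Binding signal is each hexamer's read frequency for a factor divided by its frequency in the tag-only sample. The factors were GST-fused human transcription factors from yeast, captured on glutathione beads, DNA-barcoded and pooled with that sample. Pools were incubated with 200 nmole of a random double-stranded 16-mer DNA library in Tris/NaCl/DTT/glycerol buffer at room temperature for 30 min, then washed, crosslinked with 0.1% formaldehyde, proximity-ligated with BsaI/T4 ligase (1 h, 37 °C), PCR-amplified and sequenced on an Illumina NextSeq500.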
# [2] = biological target: ETV5 (Homo sapiens, UniProt P41161 1-510); conditions: protein: recombinant; tags: N-terminal GST; dsDNA, one strand shown
# Sequence of ETV5 (P41161 whole entry): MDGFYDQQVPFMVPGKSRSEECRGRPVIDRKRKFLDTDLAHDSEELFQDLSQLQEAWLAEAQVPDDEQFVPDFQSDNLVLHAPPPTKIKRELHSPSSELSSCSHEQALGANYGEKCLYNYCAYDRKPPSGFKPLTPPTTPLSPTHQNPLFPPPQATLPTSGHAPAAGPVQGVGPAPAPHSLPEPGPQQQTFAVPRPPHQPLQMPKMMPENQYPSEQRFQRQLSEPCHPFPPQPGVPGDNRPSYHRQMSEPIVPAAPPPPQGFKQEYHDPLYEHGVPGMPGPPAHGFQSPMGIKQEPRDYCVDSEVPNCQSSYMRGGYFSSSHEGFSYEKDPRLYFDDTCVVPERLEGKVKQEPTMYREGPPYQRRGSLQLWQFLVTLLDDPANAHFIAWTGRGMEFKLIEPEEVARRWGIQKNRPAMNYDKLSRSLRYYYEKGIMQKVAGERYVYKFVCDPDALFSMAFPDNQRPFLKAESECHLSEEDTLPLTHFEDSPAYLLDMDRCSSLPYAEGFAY
# In short: as §1
# [3] = biological target: HSF1 (Homo sapiens, UniProt Q00613 1-529); conditions: protein: recombinant; tags: N-terminal GST; chain copies: 3; dsDNA, one strand shown
# Sequence of HSF1 (Q00613 whole entry): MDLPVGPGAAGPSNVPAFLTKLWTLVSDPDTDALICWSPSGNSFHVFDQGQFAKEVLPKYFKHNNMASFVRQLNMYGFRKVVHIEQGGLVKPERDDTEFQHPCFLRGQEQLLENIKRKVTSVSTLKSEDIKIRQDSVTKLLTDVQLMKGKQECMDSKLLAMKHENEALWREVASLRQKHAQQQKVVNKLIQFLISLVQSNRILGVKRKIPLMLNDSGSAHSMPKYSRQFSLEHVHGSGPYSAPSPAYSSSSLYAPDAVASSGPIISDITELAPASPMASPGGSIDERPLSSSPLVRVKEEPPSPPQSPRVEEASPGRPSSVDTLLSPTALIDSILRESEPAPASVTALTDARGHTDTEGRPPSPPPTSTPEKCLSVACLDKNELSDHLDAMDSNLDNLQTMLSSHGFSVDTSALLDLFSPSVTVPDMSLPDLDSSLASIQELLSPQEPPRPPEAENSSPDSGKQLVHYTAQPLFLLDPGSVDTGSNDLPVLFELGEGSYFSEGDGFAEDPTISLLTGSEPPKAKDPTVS
# In short: as §1
# [4] = biological target: T2, SPIC (Homo sapiens, UniProt Q8N5J4 1-248); conditions: protein: recombinant; tags: N-terminal GST; dsDNA, one strand shown
# T2 sequence: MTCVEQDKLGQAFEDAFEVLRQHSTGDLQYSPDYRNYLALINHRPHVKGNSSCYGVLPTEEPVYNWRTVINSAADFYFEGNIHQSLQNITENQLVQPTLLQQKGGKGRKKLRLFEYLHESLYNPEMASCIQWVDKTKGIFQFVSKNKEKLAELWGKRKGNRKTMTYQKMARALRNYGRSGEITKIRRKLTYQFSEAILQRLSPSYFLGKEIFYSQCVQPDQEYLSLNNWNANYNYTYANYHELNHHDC
# In short: as §1
# [5] = biological target: ELF4 (Homo sapiens, UniProt Q99607 1-663); conditions: protein: recombinant; tags: N-terminal GST; dsDNA, one strand shown
# Sequence of ELF4 (Q99607 whole entry): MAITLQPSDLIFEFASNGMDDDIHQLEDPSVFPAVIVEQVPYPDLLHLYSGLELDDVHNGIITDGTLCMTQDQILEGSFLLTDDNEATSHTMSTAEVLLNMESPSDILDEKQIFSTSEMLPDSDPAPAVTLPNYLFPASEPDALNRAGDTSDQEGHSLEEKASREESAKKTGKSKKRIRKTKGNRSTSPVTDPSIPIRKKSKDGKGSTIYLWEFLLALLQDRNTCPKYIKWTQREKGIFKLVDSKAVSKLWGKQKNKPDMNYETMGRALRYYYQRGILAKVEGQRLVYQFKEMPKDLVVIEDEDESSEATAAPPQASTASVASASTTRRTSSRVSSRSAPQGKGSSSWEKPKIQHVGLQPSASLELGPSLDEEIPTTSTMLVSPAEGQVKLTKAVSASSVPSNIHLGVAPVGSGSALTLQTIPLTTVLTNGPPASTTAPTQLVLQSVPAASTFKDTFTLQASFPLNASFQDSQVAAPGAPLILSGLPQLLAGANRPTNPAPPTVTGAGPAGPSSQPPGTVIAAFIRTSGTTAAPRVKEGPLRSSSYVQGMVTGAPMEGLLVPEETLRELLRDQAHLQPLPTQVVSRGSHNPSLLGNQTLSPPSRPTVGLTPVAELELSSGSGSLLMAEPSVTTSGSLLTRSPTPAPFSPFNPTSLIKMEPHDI
# In short: as §1
# [6] = biological target: T3, ELK4 (Homo sapiens, UniProt P28324-2 1-405); conditions: protein: recombinant; tags: N-terminal GST; dsDNA, one strand shown
# T3 sequence: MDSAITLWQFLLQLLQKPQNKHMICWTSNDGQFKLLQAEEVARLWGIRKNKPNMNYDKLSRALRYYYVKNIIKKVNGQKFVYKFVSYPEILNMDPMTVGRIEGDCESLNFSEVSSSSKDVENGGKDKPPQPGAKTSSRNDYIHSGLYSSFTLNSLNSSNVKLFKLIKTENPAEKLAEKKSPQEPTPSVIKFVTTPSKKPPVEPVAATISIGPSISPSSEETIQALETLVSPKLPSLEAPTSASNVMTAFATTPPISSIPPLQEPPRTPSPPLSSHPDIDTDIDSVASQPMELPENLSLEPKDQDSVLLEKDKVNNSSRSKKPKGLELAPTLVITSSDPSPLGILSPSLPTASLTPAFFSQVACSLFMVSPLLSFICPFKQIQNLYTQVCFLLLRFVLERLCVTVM
# In short: as §1
# [7] = biological target: T4, ETV2 (Homo sapiens, UniProt O00321 1-342); conditions: protein: recombinant; tags: N-terminal GST; dsDNA, one strand shown
# T4 sequence: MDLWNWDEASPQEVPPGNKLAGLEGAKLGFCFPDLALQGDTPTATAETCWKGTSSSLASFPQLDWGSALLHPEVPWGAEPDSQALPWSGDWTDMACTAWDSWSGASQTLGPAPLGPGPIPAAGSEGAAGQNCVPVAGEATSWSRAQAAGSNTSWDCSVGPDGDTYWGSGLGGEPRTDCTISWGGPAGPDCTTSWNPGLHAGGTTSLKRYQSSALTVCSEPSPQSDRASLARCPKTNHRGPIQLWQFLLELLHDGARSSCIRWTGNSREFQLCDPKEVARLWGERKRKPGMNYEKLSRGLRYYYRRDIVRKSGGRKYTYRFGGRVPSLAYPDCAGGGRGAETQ
# In short: as §1
# [8] = biological target: T5, ELF3 (Homo sapiens, UniProt P78545 1-371); conditions: protein: recombinant; tags: N-terminal GST; dsDNA, one strand shown
# T5 sequence: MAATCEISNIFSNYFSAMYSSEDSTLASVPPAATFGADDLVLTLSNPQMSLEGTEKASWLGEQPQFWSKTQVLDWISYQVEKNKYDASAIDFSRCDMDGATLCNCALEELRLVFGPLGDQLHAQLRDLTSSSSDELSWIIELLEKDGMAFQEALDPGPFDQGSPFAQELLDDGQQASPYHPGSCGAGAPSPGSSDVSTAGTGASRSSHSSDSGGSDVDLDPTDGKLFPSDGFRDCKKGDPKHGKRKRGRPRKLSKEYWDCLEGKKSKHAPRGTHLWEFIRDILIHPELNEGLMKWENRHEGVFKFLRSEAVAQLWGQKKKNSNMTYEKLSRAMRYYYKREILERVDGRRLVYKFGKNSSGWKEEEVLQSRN
# In short: as §1
# [9] = biological target: CRX (Homo sapiens, UniProt O43186 1-299); conditions: protein: recombinant; tags: N-terminal GST; dsDNA, one strand shown
# Sequence of CRX (O43186 whole entry): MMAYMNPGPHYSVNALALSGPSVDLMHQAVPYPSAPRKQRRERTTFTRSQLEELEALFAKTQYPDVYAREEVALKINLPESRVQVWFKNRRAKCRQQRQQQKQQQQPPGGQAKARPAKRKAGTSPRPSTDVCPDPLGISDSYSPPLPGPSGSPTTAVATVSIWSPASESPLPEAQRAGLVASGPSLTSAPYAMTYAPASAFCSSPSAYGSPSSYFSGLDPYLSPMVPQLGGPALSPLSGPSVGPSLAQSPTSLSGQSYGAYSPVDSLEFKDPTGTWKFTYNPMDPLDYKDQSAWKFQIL
# In short: as §1
# [10] = biological target: ETV1 (Homo sapiens, UniProt P50549 1-477); conditions: protein: recombinant; tags: N-terminal GST; dsDNA, one strand shown
# Sequence of ETV1 (P50549 whole entry): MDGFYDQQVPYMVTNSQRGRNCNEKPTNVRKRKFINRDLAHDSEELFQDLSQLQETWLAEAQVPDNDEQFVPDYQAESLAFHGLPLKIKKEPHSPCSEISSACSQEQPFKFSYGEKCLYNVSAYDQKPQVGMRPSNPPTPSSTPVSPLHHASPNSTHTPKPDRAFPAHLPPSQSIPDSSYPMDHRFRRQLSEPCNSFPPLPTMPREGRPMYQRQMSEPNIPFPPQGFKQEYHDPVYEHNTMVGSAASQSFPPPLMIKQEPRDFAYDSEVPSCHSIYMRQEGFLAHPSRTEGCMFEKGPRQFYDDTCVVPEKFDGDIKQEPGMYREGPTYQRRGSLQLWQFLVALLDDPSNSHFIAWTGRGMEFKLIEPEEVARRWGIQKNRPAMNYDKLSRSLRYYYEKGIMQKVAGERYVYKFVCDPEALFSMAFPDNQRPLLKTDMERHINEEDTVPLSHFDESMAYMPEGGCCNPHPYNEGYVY
# In short: as §1
# [11] = biological target: T6, ERF (Homo sapiens, UniProt P50548 1-548); conditions: protein: recombinant; tags: N-terminal GST; dsDNA, one strand shown
# T6 sequence: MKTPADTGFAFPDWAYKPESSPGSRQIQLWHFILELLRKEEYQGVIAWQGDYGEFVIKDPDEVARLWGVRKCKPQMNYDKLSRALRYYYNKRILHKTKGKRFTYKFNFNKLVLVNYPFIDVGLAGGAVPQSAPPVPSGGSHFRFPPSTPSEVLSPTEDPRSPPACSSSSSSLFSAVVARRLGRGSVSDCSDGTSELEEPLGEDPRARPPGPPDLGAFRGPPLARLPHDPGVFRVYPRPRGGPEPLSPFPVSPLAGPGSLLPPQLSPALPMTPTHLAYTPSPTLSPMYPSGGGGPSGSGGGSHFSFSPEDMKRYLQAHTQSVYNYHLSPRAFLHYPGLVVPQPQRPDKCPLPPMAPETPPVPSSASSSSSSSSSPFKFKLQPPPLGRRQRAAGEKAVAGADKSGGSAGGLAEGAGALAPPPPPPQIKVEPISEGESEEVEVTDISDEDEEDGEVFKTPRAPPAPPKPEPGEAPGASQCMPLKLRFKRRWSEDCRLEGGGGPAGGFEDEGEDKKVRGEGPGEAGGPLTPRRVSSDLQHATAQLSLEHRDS
# In short: as §1
# [12] = biological target: T7, ETV3L (Homo sapiens, UniProt Q6ZN32 1-361); conditions: protein: recombinant; tags: N-terminal GST; dsDNA, one strand shown
# T7 sequence: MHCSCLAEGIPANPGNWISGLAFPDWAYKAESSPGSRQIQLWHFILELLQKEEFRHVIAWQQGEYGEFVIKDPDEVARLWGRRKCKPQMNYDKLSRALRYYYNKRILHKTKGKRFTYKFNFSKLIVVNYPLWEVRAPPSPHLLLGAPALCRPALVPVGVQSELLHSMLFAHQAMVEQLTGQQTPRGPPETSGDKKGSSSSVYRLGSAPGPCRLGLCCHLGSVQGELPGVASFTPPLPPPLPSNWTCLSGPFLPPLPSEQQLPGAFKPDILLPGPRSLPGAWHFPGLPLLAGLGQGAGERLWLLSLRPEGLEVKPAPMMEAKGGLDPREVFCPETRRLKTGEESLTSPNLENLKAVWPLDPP
# In short: as §1
# [13] = biological target: T8, ETS2 (Homo sapiens, UniProt P15036 1-469); conditions: protein: recombinant; tags: N-terminal GST; dsDNA, one strand shown
# T8 sequence: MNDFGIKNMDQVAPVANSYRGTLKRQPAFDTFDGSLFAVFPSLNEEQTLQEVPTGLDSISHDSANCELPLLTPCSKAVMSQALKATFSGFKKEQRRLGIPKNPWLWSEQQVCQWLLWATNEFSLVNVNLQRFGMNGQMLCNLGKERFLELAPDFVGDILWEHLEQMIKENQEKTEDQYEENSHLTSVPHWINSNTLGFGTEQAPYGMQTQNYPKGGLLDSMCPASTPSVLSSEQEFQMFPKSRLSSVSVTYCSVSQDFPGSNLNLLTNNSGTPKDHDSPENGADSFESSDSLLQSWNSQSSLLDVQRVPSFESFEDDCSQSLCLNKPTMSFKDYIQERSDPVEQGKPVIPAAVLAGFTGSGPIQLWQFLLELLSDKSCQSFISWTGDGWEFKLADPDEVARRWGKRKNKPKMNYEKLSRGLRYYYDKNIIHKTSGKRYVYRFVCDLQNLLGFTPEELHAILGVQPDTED
# In short: as §1
# [14] = biological target: T9, SPDEF (Homo sapiens, UniProt O95238 1-335); conditions: protein: recombinant; tags: N-terminal GST; dsDNA, one strand shown
# T9 sequence: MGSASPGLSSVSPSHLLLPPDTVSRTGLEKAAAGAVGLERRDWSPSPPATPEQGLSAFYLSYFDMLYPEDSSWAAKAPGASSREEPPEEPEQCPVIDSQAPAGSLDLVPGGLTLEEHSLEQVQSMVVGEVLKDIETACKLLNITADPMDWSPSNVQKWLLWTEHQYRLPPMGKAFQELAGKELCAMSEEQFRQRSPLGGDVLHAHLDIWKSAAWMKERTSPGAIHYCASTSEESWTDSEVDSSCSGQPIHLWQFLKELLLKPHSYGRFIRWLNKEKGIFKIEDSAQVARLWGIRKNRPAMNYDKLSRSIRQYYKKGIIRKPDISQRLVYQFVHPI
# In short: as §1
# [15] = biological target: T10, ETV7 (Homo sapiens, UniProt Q9Y603 1-341); conditions: protein: recombinant; tags: N-terminal GST; dsDNA, one strand shown
# T10 sequence: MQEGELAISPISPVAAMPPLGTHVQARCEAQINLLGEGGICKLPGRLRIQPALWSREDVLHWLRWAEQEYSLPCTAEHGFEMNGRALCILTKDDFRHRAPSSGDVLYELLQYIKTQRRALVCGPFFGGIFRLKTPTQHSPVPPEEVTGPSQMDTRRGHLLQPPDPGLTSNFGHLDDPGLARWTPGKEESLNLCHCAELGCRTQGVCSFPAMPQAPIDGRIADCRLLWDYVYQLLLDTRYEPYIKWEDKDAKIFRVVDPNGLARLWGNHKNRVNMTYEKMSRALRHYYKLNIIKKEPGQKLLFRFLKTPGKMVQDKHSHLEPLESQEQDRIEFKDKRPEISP
# In short: as §1
# [16] = biological target: T11, ELF5 (Homo sapiens, UniProt Q9UKW6-2 1-255); conditions: protein: recombinant; tags: N-terminal GST; dsDNA, one strand shown
# T11 sequence: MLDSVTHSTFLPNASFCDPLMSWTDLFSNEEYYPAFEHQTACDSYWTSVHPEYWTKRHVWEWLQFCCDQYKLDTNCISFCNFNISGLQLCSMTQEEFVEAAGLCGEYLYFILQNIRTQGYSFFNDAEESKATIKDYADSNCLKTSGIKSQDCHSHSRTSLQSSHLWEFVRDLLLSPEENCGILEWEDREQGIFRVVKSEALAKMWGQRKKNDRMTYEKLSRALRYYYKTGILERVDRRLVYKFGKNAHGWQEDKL
# In short: as §1
# [17] = biological target: T12, ETV3 (Homo sapiens, UniProt P41162-2 1-143); conditions: protein: recombinant; tags: N-terminal GST; dsDNA, one strand shown
# T12 sequence: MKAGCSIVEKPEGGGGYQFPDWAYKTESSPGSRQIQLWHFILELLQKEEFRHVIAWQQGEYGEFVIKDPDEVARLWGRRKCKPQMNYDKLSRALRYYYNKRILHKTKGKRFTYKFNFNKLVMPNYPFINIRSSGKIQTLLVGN
# In short: as §1
# [18] = biological target: ETV6 (Homo sapiens, UniProt P41212 1-452); conditions: protein: recombinant; tags: N-terminal GST; dsDNA, one strand shown
# Sequence of ETV6 (P41212 whole entry): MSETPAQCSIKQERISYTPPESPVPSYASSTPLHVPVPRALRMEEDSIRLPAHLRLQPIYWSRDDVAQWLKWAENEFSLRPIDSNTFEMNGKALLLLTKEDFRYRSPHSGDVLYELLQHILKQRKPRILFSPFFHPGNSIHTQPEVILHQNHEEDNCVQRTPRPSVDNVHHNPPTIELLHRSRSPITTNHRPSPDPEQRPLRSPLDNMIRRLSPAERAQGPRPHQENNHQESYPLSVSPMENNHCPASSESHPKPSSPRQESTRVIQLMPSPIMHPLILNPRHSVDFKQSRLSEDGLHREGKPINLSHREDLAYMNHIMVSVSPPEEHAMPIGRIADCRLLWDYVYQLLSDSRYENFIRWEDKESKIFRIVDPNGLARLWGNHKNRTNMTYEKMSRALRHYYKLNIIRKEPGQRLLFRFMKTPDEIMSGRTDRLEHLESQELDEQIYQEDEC
# In short: as §1
sequence,measurement,setting,value
ATTGTA,binding signal,[1],"1.19 fold enrichment (6-mer frequency, TF over GST control)"
same,binding signal,[2],"1.19 fold enrichment (6-mer frequency, TF over GST control)"
same,binding signal,[3],"1.16 fold enrichment (6-mer frequency, TF over GST control)"
same,binding signal,[4],"1.18 fold enrichment (6-mer frequency, TF over GST control)"
same,binding signal,[5],"1.24 fold enrichment (6-mer frequency, TF over GST control)"
same,binding signal,[6],"1.21 fold enrichment (6-mer frequency, TF over GST control)"
same,binding signal,[7],"1.29 fold enrichment (6-mer frequency, TF over GST control)"
same,binding signal,[8],"1.17 fold enrichment (6-mer frequency, TF over GST control)"
same,binding signal,[9],"1.28 fold enrichment (6-mer frequency, TF over GST control)"
same,binding signal,[10],"1.21 fold enrichment (6-mer frequency, TF over GST control)"
same,binding signal,[11],"1.27 fold enrichment (6-mer frequency, TF over GST control)"
same,binding signal,[12],"1.28 fold enrichment (6-mer frequency, TF over GST control)"
same,binding signal,[13],"1.17 fold enrichment (6-mer frequency, TF over GST control)"
same,binding signal,[14],"1.18 fold enrichment (6-mer frequency, TF over GST control)"
same,binding signal,[15],"1.28 fold enrichment (6-mer frequency, TF over GST control)"
same,binding signal,[16],"1.21 fold enrichment (6-mer frequency, TF over GST control)"
same,binding signal,[17],"1.26 fold enrichment (6-mer frequency, TF over GST control)"
same,binding signal,[18],"1.27 fold enrichment (6-mer frequency, TF over GST control)"

# From article PMC7862700, “An all-to-all approach to the identification of sequence-specific readers for epigenetic DNA modifications on cytosine”
